From PubChem BioAssay
Shown are actives, neighbours in structure and some others; about 21% of the full set was active somewhere.
Shiga inhibitor: A qHTS for Small Molecule Inhibitors of Shiga Toxin | Vero cells, Shiga toxin protein synthesis inhibition reporter | inhibition, % at 38.7 µM | hit rate 9.2% among 290,000; in the data active = inhibition mostly above about 28%, no sharp cut-off; inactive = mostly below about 43%; note: 0% is about no effect
AMA1 RON2 block: qHTS for Inhibitors of AMA1-RON; Towards Development of Antimalarial Drug Lead: Primary Screen. hit rate 0.2% among 360,000. Potency, µM (top dose mostly 58.2 µM), without a hit: top-dose activity change, negative = inhibition, most hits filed as inhibitors. AlphaScreen AMA1-biotinylated RON2 peptide binding. Plasmodium falciparum AMA1 (3D7) - RON2 peptide interaction. AID 720542, 2013;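 note: potency is the fitted concentration of half-maximal effect; 0% = vehicle wells and -100% = peptide control; nearly all actives have a fitted effect of over 45% in size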
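AMA1 (3D7) with his tag at 25 nM final met compounds first, then biotinylated RON2 peptide at 25 nM; detection used donor plus acceptor beads, 10 µg/mL apiece, read by AlphaScreen after 30 min at room temperature.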
HCV inhibitor: qHTS Assay for Inhibitors of Hepatitis C Virus (HCV); Huh7.5.1 HCVcc-Cre infection, luciferase reporter, 44 h; Potency, µM (series often up to 41.8 µM), inactives show at the highest dose activity change, negative = inhibition, most hits filed as inhibitors; hit rate 3.4% among 340,000; note: potency is the fitted concentration of half-maximal effect; % is set by controls: 0 for no effect and ±100 for the full control effect
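Compounds are dispensed onto cells plated 4 h earlier at 1,000 per well, with HCVcc-Cre virus (about 0.5 moi) added next. Following 44 h of culture, luminescent signal is measured for 15 sec after 15 min with substrate at room temperature.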
Pf growth 48h: Primary qHTS for delayed death inhibitors of the malarial parasite plastid, 48 hour incubation. Potency, µM (top dose mostly 28.7 µM), inactives show at the top dose activity change, negative = inhibition, most hits filed as inhibitors. P. falciparum luciferase growth in erythrocytes, 48 h. hit rate 5.9% among 310,000; note: potency is the fitted concentration of half-maximal effect; % is set by controls: 0 for no effect and ±100 for the full control effect
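Luciferase-expressing parasites in RBCs, 2% Hct / 0.1% parasitemia final; RPMI 1640 + 0.5% Albumax; 37 C, 5% CO2, one generation; luminescence read-out, lower signal = inhibition.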
CHX counter: Cycloheximide Counterscreen for Small Molecule Inhibitors of Shiga Toxin | cell reporter, cycloheximide protein synthesis inhibition counterscreen | max response, % | hit rate 12% among 300,000; in the data active = max response mostly above about 13%, no sharp cut-off; inactive = mostly below about 14%; note: read at 38.3 µM for the half of the compounds with a filed dose; 0% is about no effect
Pf growth 96h: Primary qHTS for delayed death inhibitors of the malarial parasite plastid, 96 hour incubation. P. falciparum luciferase reporter growth, 96 h. Potency, µM (highest dose often 28.7 µM), for the others: at the top dose activity change, negative = inhibition, most hits filed as inhibitors. hit rate 6.9% among 320,000. AID 504834, 2011; note: potency is the fitted concentration of half-maximal effect; % is set by controls: 0 for no effect and ±100 for the full control effect
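Luminescence readout: decreased luciferase signal marks inhibited growth of reporter-expressing P. falciparum in infected red cells (2% hematocrit, 0.05% parasitemia final), exposed to compound two generations (96 h, 37 C, 5% CO2).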
An asterisk follows results filed as active; i = inactive; ? = inconclusive; / = no result shown; [ ] = remark or other dose. Unless noted, calls come from the whole dose curve; as a rule, active = well fitted curve in the direction sought with a large enough effect; inconclusive = small, poorly fitted or top-dose-only effect, or another doubt; inactive = no such curve, though single readings can be large; an effect the other way counts as inactive or inconclusive.

SMILES | Shiga inhibitor | AMA1 RON2 block | HCV inhibitor | Pf growth 48h | CHX counter | Pf growth 96h
CC1CCCCC1NC(=O)CN1C(=O)NC(Cc2ccccc2)(Cc2ccccc2)C1=O (centres undefined) | -22 | -1% | -15% | -8% | -2 | /
CC(C)CN1CCC1(C)C(=O)Nc1cc(-c2ccccc2)nn1C (centres undefined) | / | 34% | / | / | / | /
COC(=O)COc1cccc(NC(=O)c2cccc(C)c2)c1 | 20 | 6% | -10% | 10% | 17* | 10µM*
O=C(Nc1ccc2nsnc2c1)NC1CCCCC1 | 72 | 28% | ? | / | 50* | 28%
Cc1ccc(C)c(N2CCN(C(=O)CCC(=O)N3CCOc4ccc(Cl)cc43)CC2)c1 | 8 | -2% | 10µM* | ? | 8 | 4.1µM*
COc1ccc(OC)c(NC(=O)c2cc(-c3ccc(C)cc3O)n[nH]2)c1 | 1 | 2% | -12% | 10µM* | 10 | /
CCOc1cc(N)c(Cl)cc1C(=O)NCC1CN(Cc2ccc(F)cc2)CCO1 (centres undefined) | -2 | 9% | ? | 7.6µM* | -4 | 6µM*
CCCn1c(=O)c2ccccc2n2c(SCc3nc4ccccc4s3)nnc12 | 142* | 2% | -26% | 103% | 31* | 10µM*
CC1CCCCC1NC(=O)COC(=O)c1ccc2c(c1Cl)C(=O)c1ccccc1C2=O (centres undefined) | -8 | -8% | 25µM* | -4% | 13 | 13%
CCn1c(=O)c(C(=O)CN2c3ccccc3CC2C)c(N)n(Cc2ccccc2)c1=O (centres undefined) | -9 | 8%[2.32 µM] | ? | ? | -4 | ?
CCC(C(=O)Nc1ccc(S(=O)(=O)N2CCN(C)CC2)cc1)c1ccccc1 (centres undefined) | / | -12% | / | / | / | /
COc1c2ccccc2c(OC)c2ccccc12 | 22 | -4% | 0% | 3% | 8 | 15µM*
COc1ccc(F)c(CN2CCC(n3nccc3NC(=O)C3CCOC3)CC2)c1 (centres undefined) | 5 | -11% | 1% | 31% | -2 | ?
COc1ccc(C(=O)/C=C/Nc2ccc([N+](=O)[O-])cc2C)c(OC)c1 | 4 | 1% | -8% | 32% | 2 | 50%
CSc1ccc(NC(=O)C2(C)CCN2C(=O)c2sccc2C)cc1 (centres undefined) | / | -20% | / | / | / | /
CN1CCN(C(=O)/C=C/c2ccc([N+](=O)[O-])o2)CC1 | 29* | -9% | ? | 12µM* | 19* | ?
COc1ccc(CCN2C(=O)CSC2=Nc2ccc(C(C)C)cc2)cc1OC | -2 | ? | -77% | 10µM* | -3 | ?
CCN(CC(=O)Nc1ccc(OC)cc1)C(=O)Cc1ccsc1 | / | 5% | -9% | -16% | / | -22%
COc1ccc(-c2noc(C3CCCN(C(=O)c4ccc(C)cc4)C3)n2)cc1 (centres undefined) | 11 | -23% | 13µM* | 114% | 15 | -18%
CCCCCCN1C[C@@H](O)[C@H](n2cc(COC(=O)c3ccccc3)nn2)C[C@@H]1c1ccccc1 | / | -3% | / | / | / | /
Clc1cccc(Cl)c1CSc1nnc2ccccn12 | 22 | -16% | 11% | 33% | 1 | -28%
CCCC(c1nnnn1C1CCCC1)N1CCN(C(=O)c2ccco2)CC1 (centres undefined) | -7 | -2% | -1% | 12µM* | -2 | ?
O=C1CCC(C(=O)OCC(=O)c2ccccc2)N1 (centres undefined) | 14 | 18% | 21% | 15% | -2 | -6%
CCCCC(=O)OCc1c(-c2cccc(OC)c2)ncc2ccccc12 | / | 17% | -25% | 25% | / | ?
Nc1nc(-c2ccccn2)nc(N)c1Cc1ccc(Cl)cc1Cl | 56* | -63% | 3.5µM* | 1.9µM* | 37* | 1.3µM*
SMILES | Shiga inhibitor | AMA1 RON2 block | HCV inhibitor | Pf growth 48h | CHX counter | Pf growth 96h
O=C(NCC1COc2ccccc2O1)c1ccc(NC(=O)C2CCCO2)cc1 (centres undefined) | 37* | 3% | -12% | 21% | 15* | 23%
Cn1nc([N+](=O)[O-])nc1Sc1ccc(Cl)cc1 | -4 | 0% | 4% | ? | -1 | -5%
O=C(NCc1ccccn1)c1ccc(Br)s1 | 32* | 58% | 16% | 3.7µM* | 17* | /
CCN(CC)S(=O)(=O)c1cccc(C(=O)NC(C(=O)NC2=NCCS2)C(C)C)c1 (centres undefined) | -10 | -1% | -4% | ? | -3 | 18%
NC(=S)Nc1nc2ccccc2s1 | 64* | 85% | 14% | ? | 38* | ?
COc1cc(/C=C/C(=O)N(C)CC(=O)Nc2ccccc2Br)cc2c1OCCO2 | / | -2% | ? | 8.3µM* | / | ?
CSc1oc(-c2ccc(F)cc2)nc1S(=O)(=O)c1ccccc1 | -24 | 4% | -7% | -14% | 19* | ?
C/C(=N/NC(=O)c1ccc(C)s1)c1cccc(NC(=O)COc2ccc(Cl)cc2Cl)c1 | 6 | 0% | 11% | / | 1 | 15%
CCOC(=O)C(C)(C)N(Cc1ccccc1C)S(=O)(=O)c1ccc(Cl)c([N+](=O)[O-])c1 | -16 | -5%[11.6 µM] | ? | ? | -4 | 2.6µM*
CC1=N/C(=C\c2ccc([N+](=O)[O-])cc2)C(=O)N1c1ccc(F)cc1F | -5 | 0% | ? | ? | 9 | 35%
Cc1cc(C(=O)COC(=O)CNC(=O)c2ccco2)c(C)n1Cc1ccco1 | 12 | 0% | 3% | 37% | 11 | 8%
CN(c1ccccc1)S(=O)(=O)c1cccc(NC(=O)CCNC(=O)c2ccc([N+](=O)[O-])cc2)c1 | / | -13% | 11µM* | / | / | /
CC(=O)Nc1sc2c(c1C(=O)N1CCOCC1)CCCCC2 | 11 | 0% | -1% | 6% | -4 | 12µM*
CNc1ncnc(Sc2ccc(Cl)cc2)c1[N+](=O)[O-] | 14 | -10% | ? | 9.3µM* | 2 | -49%
O=C(NC1CCN(C(=O)Nc2ccccc2Cl)CC1)c1cccc(F)c1 | -13 | 0% | -17% | -12% | 0 | -4%
COc1ccc(OC)c(NC(=O)Cn2cc(C(=O)c3ccco3)c3ccccc32)c1 | -17 | -17% | ? | ? | -1 | -21%
Cc1ccccc1Nc1nc(N)nc(CN(C)c2ccccc2)n1 | 49 | -16% | -14% | -16% | 18 | /
Cc1ccc(C(=O)N(CC(=O)NC2CCCC2)c2ccccc2F)s1 | / | 10% | / | / | / | /
CCOC(=O)C1(C)CCN1C(=O)c1cccc(C(F)(F)F)c1 (centres undefined) | / | 4% | / | / | / | /
CC(=O)c1cccc(NC(=O)N2CCCC2C(=O)Nc2ccc3c(c2)OCCO3)c1 (centres undefined) | 87* | 32% | 16% | 0% | 14* | 4%
